Beta2AR agonist – beta2AR agonists driving receptor internalization, primary screen, cell-based, FAP fluorogen, flow cytometry. Beta-2 adrenergic receptor (Homo sapiens), P07550. Am2.2-beta2AR cells. response, % (no concentration beside the values). 340,000 tested, 0.43% active. AID 504454, 2011;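 active = response above a set limit, near 3 SD of response in nonfluorescent compounds, cut at about 42% in these data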
NadD inh – inhibitors of S. aureus NadD, primary screen, biochemical, colorimetric, uHTS; 360,000 tested, 0.78% active; purified NadD enzyme, colorimetric absorbance read-out; AID 602399, 2012; inhibition, % at 20 µM; in the data active = inhibition above about 26%
Exocytosis inh – LAMP-1 surface exposure blockers, TALL-104 cells – cell-based, flow cytometry, MLPCN library, primary screen; inhibition, % at 10 µM; 360,000 tested, 0.66% active; TALL-104 LAMP-1 surface exposure; cells stimulated with thapsigargin and PMA;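 active = inhibition above about 55%, limit read from the data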
GRK2 aptamer HTS – compounds blocking aptamer binding on GRK2 – biochemical, human GRK2, bead flow cytometry, HTS, primary screen. Beta-adrenergic receptor kinase 1 (Homo sapiens), P25098. FAM-aptamer displacement from GRK2. inhibition of aptamer binding, % at 10 µM. 330,000 tested, 0.59% active. AID 488847, 2010;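 active = inhibition of aptamer binding above 40%, roughly 3 SD of noise, on plates passing a quality check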;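 note: median bead fluorescence of bound FAM aptamer so fluorescent compounds give negative values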
Target sequence (P25098 whole entry, looked up): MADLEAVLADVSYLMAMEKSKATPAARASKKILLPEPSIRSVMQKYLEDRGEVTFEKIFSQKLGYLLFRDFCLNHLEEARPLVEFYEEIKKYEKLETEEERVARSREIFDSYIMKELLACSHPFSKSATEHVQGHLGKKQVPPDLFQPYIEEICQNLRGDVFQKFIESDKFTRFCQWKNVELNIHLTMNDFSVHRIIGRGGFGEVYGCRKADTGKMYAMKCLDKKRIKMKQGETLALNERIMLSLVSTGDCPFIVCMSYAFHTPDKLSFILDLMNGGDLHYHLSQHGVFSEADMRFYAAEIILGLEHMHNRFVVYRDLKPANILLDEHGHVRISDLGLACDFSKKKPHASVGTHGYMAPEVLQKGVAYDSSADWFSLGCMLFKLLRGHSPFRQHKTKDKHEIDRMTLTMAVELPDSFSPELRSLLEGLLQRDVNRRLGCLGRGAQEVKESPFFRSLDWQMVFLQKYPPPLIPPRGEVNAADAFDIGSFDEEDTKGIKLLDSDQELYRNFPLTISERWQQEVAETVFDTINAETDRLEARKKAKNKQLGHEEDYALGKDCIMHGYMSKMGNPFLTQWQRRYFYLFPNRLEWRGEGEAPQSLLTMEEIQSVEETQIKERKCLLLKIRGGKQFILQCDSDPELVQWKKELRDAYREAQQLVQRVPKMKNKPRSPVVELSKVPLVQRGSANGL
PP1 inh – PP1-alpha phosphatase inhibitors, primary screen, counter-screen for PP5 inhibitor project, biochemical, fluorescence, OMFP substrate, single point; Serine/threonine-protein phosphatase PP1-alpha catalytic subunit (Homo sapiens), P62136; purified PP1alpha; inhibition, % at 6.7 µM; 320,000 tested, 0.9% active;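 active = inhibition above the mean inhibition of all tested compounds plus 3 SD, computed separately for each screening campaign, cut at about 15% in these data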
GRK2 CP1 – GRK2 aptamer-displacing inhibitors, retest, confirmation, biochemical, cherry pick 1, bead flow cytometry; bead-bound GRK2, FAM-aptamer displacement; shares compounds with GRK2 aptamer HTS; aptamer displacement, % at 10 µM; 2,000 tested, 4% active;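 active = aptamer displacement above 40%, near three times the noise of non-fluorescent compounds, on plates passing quality checks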;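 note: negative values mostly reflect intrinsic compound fluorescence rather than true enhancement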
Aptamer quench SP – quenches fluorescent RNA aptamer, GRK2 hit artifact | shares compounds with GRK2 aptamer HTS | AID 504580 | fluorescence response (% of DMSO), % at 10 µM | Carboxyfluorescein RNA aptamer on beads, flow cytometry quenching; stronger effect = lower value | 2,000 tested, under 10 active;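 active = compounds that quench the bead-bound fluorescent RNA probe, cutting fluorescence to under half of the solvent control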;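 note: counterscreen run without GRK2 so only probe quenching by compound is measured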
Active calls of the source: *. This is a sample that favours compounds with a hit; in the whole collection about 2.9% have one here.

`O=C(O)c1ccc(-n2cccc2/C=N\NC(=O)c2cc3cc(Br)ccc3o2)cc1` gave Beta2AR agonist 2.4, NadD inh 4.9, Exocytosis inh -1.1, GRK2 aptamer HTS 58.0*, PP1 inh 9.8, GRK2 CP1 35.0 and Aptamer quench SP 96.7.
COc1cccc(C2c3[nH]c4ccccc4c3C[C@H]3C(=O)N(CCCCCO)CC(=O)N23)c1 (some centres undefined) was read as Beta2AR agonist 9.8, NadD inh 1.2, Exocytosis inh 4.4, GRK2 aptamer HTS 1.0 and PP1 inh 1.1.
`CCc1ccc(NC(=O)N(C2CCC(C)CC2)C2CCN(C(C)=O)CC2)cc1` (centres undefined) gave Beta2AR agonist 11.8, NadD inh 2.8, Exocytosis inh -5.7, GRK2 aptamer HTS 57.0*, PP1 inh 5.4, GRK2 CP1 3.2 and Aptamer quench SP 92.6.
`CC(C)Cc1cc(C(=O)Nc2ccc3c(c2)OCO3)no1` gave Beta2AR agonist 1.4, NadD inh -4.3, Exocytosis inh 0.2, GRK2 aptamer HTS 74.0*, PP1 inh 0.8, GRK2 CP1 -17.5 and Aptamer quench SP 94.4.
Screening O=C(CSc1nnc(Nc2ccccc2F)s1)NC(=O)CN1CCCC1=O returned Beta2AR agonist -1.2, NadD inh -1.2, Exocytosis inh 2.0, GRK2 aptamer HTS 47.0*, PP1 inh -2.2, GRK2 CP1 25.9 and Aptamer quench SP 98.3.
`C/C(=N\NC(=O)c1ccc([N+](=O)[O-])c(C)c1)c1ccccc1Cl` gave Beta2AR agonist 1.3, NadD inh 3.3, Exocytosis inh -2.5, GRK2 aptamer HTS 0.0 and PP1 inh -0.9.
O=C(NC1CC1)C1CCN(C2CCN(C(=O)CC3=CCCCC3)CC2)CC1 was read as Beta2AR agonist 2.4, NadD inh -8.6, Exocytosis inh -2.1, GRK2 aptamer HTS 0.0 and PP1 inh -3.1.
Screening O=C(NCCCN1CCCC1=O)C1CCC(CNS(=O)(=O)c2ccc(Cl)cc2)CC1 (centres undefined) returned Beta2AR agonist -1.4, NadD inh 0.1, Exocytosis inh -0.4, GRK2 aptamer HTS 3.0 and PP1 inh 3.6.
Screening O=C(NC1CCCC1)C(c1ccc(F)cc1)N1CCC(O)(c2ccc(Cl)cc2)CC1 (centres undefined) returned Exocytosis inh 4.0.
COc1ccc(C(=O)CSC(=S)N2CCCCC2)cc1 was read as NadD inh 1.9 and Exocytosis inh -3.1.
`CCCCNc1ccc(S(N)(=O)=O)cc1[N+](=O)[O-]` gave GRK2 aptamer HTS 5.0 and PP1 inh 0.0.
Screening COC(=O)CS(=O)(=O)c1nnc([C@H](Cc2ccccc2)NC(=O)OC(C)(C)C)o1 returned Beta2AR agonist 15.6, NadD inh 2.8, Exocytosis inh 23.2, GRK2 aptamer HTS 0.0 and PP1 inh 1.6.
O=C(CNC(=O)c1cccs1)Nc1ccncc1 was read as Beta2AR agonist -0.4, NadD inh -1.6, Exocytosis inh -0.1, GRK2 aptamer HTS 1.0 and PP1 inh -5.2.
For CC(C)(C)c1ccc(/C=C2\CCn3c2nc2cc(C(=O)O)ccc2c3=O)cc1 the results were Beta2AR agonist 10.9, NadD inh 8.3, Exocytosis inh 2.4, GRK2 aptamer HTS 0.0 and PP1 inh 1.1.
Screening CC1(c2ccccc2)CC(C)(C)N2C(=O)Cc3cccc1c32 (centres undefined) returned Beta2AR agonist 17.8, NadD inh -6.1, Exocytosis inh -2.4, GRK2 aptamer HTS 50.0*, PP1 inh 4.7, GRK2 CP1 1.1 and Aptamer quench SP 99.4.
`OC(COc1ccc(CNCCc2ccccc2F)cc1)CN1CCCCC1` (centres undefined) gave Beta2AR agonist 13.6, NadD inh -3.9, Exocytosis inh 2.6, GRK2 aptamer HTS 0.0 and PP1 inh -1.5.
COCCNC(=O)C(c1ccc(C)o1)N(Cc1ccc(OC)cc1)C(=O)Cn1nnc2ccccc21 (centres undefined) was read as Beta2AR agonist -5.9, NadD inh 3.1, Exocytosis inh -2.6, GRK2 aptamer HTS 44.0*, PP1 inh -3.1, GRK2 CP1 -4.4 and Aptamer quench SP 91.2.
Screening CCOc1cc(N2CCOCC2)c(OCC)cc1NC(=O)c1ccc(OC)c(S(=O)(=O)N2CCOCC2)c1 returned Beta2AR agonist 4.8, NadD inh 1.7, Exocytosis inh 10.5, GRK2 aptamer HTS 1.0, GRK2 CP1 -1.2 and Aptamer quench SP 105.0.
O=C(c1ccc2c(=O)n(CCc3ccccc3)c(=O)[nH]c2c1)N1CCN(c2ccccc2)CC1 was read as Beta2AR agonist 11.4, NadD inh 4.2, Exocytosis inh 16.0, GRK2 aptamer HTS 88.0*, PP1 inh 3.0, GRK2 CP1 -2.7 and Aptamer quench SP 94.0.
For CC(=O)Cn1c(CN2CCCC2)nc2ccccc2c1=O the results were Beta2AR agonist -6.4, NadD inh 1.7, Exocytosis inh 1.3, GRK2 aptamer HTS 0.0 and PP1 inh -2.8.
NC(=O)CC(NC(=O)Cc1ccc(Cl)cc1)c1ccc(NCCOc2ccccc2)c([N+](=O)[O-])c1 (centres undefined) was read as Beta2AR agonist -13.2, NadD inh -8.5, Exocytosis inh -5.0, GRK2 aptamer HTS 0.0 and PP1 inh 14.5.
O=C(CCC(=O)N1CCN(c2ccccc2F)CC1)N1CCN(c2ccc(F)cc2)CC1 was read as Beta2AR agonist -1.8, NadD inh -3.3, Exocytosis inh -0.8, GRK2 aptamer HTS 0.0 and PP1 inh -3.6.
For O=C(Nc1cccc([N+](=O)[O-])c1)c1ccc2ccccc2c1O the results were Beta2AR agonist 19.0, NadD inh -7.6, Exocytosis inh -29.5, GRK2 aptamer HTS 9.0 and PP1 inh -2.1.
`c1ccc(C[n+]2cccc(-c3ccccc3)c2)cc1` gave Beta2AR agonist 3.8, NadD inh -3.4, Exocytosis inh 2.1, GRK2 aptamer HTS 0.0 and PP1 inh -1.9.
Screening NS(=O)(=O)c1ccc(N=Nc2c[nH]c(=O)c(O)c2)cc1 returned Beta2AR agonist -1.7, NadD inh 1.4, Exocytosis inh -1.1, GRK2 aptamer HTS 7.0 and PP1 inh 13.7.
COc1ccc(S(=O)(=O)N(C)CC(=O)N2CCC(C(N)=O)CC2)cc1Cl was read as Beta2AR agonist -3.5, NadD inh 0.3, Exocytosis inh -0.8, GRK2 aptamer HTS 0.0 and PP1 inh -2.2.
